A number with no mark means an inactive call. Active and inactive are the calls of the source. Rule as the data show it, unless noted: active = inhibition above about 30%; inactive = the rest.
Experiments:
[1] = target: Nuclear receptor coactivator 3 (Homo sapiens) (UniProt Q9Y6Q9); assay: NCOA3 GAL4-fusion reporter inhibition – cell-based, luminescence, quadruplicate, confirmation (AID 588792;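 active = mean inhibition over 43.08%, the solvent-only control mean plus 3 SD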;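 also: 0% = DMSO treated cells and 100% = gossypol at 36 µM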); conditions: HEK293 GAL4-SRC3 luciferase reporter, at 3.6 µM, hits give high values
Chain of Nuclear receptor coactivator 3 (Homo sapiens) (Q9Y6Q9 whole entry, looked up, the tested form may be a part): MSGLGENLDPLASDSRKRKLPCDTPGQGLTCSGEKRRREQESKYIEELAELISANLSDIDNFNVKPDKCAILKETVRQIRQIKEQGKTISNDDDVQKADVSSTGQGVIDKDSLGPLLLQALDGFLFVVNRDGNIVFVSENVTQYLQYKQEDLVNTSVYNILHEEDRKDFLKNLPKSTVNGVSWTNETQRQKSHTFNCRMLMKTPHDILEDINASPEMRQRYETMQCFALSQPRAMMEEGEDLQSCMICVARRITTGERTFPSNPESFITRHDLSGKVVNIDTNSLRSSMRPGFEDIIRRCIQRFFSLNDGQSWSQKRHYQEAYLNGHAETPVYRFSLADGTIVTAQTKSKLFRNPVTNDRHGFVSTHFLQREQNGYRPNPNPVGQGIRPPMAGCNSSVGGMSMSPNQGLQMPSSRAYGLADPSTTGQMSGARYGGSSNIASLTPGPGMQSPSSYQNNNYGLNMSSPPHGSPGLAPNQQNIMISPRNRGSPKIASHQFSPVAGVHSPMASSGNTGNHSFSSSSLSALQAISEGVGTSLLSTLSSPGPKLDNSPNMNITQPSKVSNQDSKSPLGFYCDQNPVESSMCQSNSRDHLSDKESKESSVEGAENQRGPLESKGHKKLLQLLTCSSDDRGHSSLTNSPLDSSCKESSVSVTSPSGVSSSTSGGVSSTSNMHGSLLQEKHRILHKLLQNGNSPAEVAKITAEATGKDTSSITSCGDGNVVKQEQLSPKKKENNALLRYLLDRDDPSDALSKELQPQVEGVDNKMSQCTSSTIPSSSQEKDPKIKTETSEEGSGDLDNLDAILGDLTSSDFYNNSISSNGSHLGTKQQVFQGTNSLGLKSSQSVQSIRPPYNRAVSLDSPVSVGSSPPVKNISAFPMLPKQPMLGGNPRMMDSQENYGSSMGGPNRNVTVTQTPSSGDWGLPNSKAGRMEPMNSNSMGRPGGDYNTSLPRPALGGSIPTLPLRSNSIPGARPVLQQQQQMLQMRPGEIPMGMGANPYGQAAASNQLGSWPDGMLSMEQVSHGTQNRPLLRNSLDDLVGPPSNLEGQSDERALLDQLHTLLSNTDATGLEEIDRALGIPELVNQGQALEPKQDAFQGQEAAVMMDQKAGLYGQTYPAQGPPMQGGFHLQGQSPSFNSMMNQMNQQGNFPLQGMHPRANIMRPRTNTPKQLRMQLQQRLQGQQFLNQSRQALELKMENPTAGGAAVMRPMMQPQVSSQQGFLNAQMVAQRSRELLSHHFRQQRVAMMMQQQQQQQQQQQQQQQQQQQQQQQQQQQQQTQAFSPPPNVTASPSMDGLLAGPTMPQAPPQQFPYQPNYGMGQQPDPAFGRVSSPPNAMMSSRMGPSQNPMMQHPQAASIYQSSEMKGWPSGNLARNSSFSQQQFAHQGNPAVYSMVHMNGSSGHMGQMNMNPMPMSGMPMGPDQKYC

[2] = test system: transactivating tegument protein VP16 (Human herpesvirus 1), Gal4-VP16 luciferase reporter; assay: repression of VP16-driven luciferase reporter – cell-based, luminescence, high throughput, counter-screen for SRC3 inhibitor project (AID 588794); conditions: mammalian cells, at 3.6 µM, hits give high values
[3] = target: Nuclear receptor coactivator 1 (Homo sapiens) (UniProt Q15788); assay: NCOA1 GAL4-fusion reporter inhibition – cell-based, luminescence, quadruplicate, confirmation (AID 588820;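 active = mean inhibition above 46.68%, the untreated control wells mean plus 3 SD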;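 also: 0% = DMSO wells and 100% = gossypol 36 µM treated wells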); conditions: HEK293 GAL4-SRC1 luciferase reporter, at 3.6 µM, hits give high values
Chain of Nuclear receptor coactivator 1 (Homo sapiens) (Q15788 whole entry, looked up, the tested form may be a part): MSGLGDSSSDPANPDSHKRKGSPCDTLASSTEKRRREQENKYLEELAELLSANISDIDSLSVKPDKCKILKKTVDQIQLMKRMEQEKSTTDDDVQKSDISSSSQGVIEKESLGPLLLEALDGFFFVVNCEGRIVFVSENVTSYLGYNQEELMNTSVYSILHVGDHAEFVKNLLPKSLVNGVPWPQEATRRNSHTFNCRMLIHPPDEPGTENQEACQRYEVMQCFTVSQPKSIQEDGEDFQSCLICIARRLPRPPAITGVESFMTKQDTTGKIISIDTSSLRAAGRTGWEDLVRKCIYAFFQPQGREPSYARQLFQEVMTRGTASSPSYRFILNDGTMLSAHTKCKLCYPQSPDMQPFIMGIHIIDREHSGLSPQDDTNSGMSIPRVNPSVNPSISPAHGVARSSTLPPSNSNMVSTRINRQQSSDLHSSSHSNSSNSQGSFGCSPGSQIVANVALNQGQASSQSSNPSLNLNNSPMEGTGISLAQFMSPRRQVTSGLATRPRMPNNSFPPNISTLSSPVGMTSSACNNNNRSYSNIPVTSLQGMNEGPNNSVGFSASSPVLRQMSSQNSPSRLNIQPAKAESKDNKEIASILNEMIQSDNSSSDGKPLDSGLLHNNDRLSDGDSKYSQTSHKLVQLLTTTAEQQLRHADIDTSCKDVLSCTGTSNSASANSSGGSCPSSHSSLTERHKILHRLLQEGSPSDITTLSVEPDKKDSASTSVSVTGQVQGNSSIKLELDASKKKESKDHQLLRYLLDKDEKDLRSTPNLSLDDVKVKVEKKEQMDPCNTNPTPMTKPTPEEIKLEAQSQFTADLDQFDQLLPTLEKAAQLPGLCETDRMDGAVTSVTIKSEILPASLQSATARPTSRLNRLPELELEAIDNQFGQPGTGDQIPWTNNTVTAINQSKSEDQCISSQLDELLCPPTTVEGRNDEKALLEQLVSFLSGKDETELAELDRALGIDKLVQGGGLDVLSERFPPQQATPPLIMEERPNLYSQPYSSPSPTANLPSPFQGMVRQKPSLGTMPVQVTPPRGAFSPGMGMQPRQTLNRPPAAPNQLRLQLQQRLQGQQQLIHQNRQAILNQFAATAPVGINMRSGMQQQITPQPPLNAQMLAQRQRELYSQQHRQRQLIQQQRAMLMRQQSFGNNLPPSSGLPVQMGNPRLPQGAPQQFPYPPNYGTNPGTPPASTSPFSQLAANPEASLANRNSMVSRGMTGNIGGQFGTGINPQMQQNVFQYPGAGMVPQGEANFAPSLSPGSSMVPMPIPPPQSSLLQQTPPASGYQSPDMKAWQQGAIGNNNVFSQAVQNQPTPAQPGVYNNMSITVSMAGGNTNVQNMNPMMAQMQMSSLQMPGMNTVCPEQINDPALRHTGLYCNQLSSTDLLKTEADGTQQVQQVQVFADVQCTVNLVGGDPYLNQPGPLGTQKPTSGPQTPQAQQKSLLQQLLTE

[4] = repression of VP16-driven luciferase reporter – cell-based, luminescence, high throughput, counter-screen for SRC1 inhibitor project (AID 588824; in the data active = inhibition above about 25%); conditions: cell-based VP16 transactivation luciferase luminescence; at 3.6 µM; hits give high values

Structure (SMILES) | inhibition [1] | inhibition [2] | inhibition [3] | inhibition [4]
Nc1nc(/C=C/c2cccnc2)nc(-c2ccccc2O)n1 | -12.6% | 0.59% | -16.8% | 14.2%
CC(=O)c1ccc(Nc2ncnc3ccc(Br)cc23)cc1 | 49.5% (active) | 39.7% (active) | 56.4% (active) | 37.8% (active)
Cc1ccc(C(=O)CSc2cnc3ccccc3n2)cc1C | -16.1% | -33% | -96.7% | -68.1%
COc1ccc2cc3c(N)nn(C(=O)c4ccc(Cl)c([N+](=O)[O-])c4)c3nc2c1 | 70.2% (active) | 39.4% (active) | 56.7% (active) | 36.5% (active)
CCN(CC)S(=O)(=O)c1cccc(NC(=O)COC(=O)c2[nH]c(C)c(C(C)=O)c2C)c1 | 20% | 42.5% (active) | 6.19% | 42.8% (active)
Cc1ccc(NC(=O)NC2CC(=O)N(c3ccc4c(c3)OCCO4)C2)cc1C (stereo unspecified) | 41.9% | 33.8% (active) | 46% | 20.9%
CC(C)c1ccc(-c2csc(NC(=O)c3cccs3)c2C(=O)O)cc1 | 8.33% | 18.6% | -2.31% | 33.9% (active)
COc1ccc(Cc2noc(CN3CCN(c4ccc(Cl)cn4)CC3)n2)cc1OC | 14.7% | 21.5% | 6.4% | 33% (active)
CCCCC(=O)NC(c1ccc(N(C)C)cc1)c1ccc2cccnc2c1O (stereo unspecified) | 58.5% (active) | 43.9% (active) | 48% (active) | 55.9% (active)
